17 molecules from the antibiotic and cytotoxicity screens of Wong et al. (2023) can be followed below.

The structures appear in SMILES notation. The whole screen tested about 39,000 compounds, of which about 3,300 (8.5%) were called active. This excerpt belongs to a sample that is enriched for actives.

This assay has as its system HepG2. The experiment in a line: cytotoxicity call (relative viability < 0.9). Conditions: 10 µM.
Turning to `C[C@H]1CN([C@@H](C)CO)C(=O)c2cc(NC(=O)Nc3ccc(F)cc3)ccc2O[C@H]1CN(C)Cc1ccc(Cl)c(Cl)c1`, the cytotoxicity call is “inactive”. Next, `C[C@@H]1CCCCO[C@@H](CN(C)C(=O)Nc2ccccc2)[C@H](C)CN([C@@H](C)CO)C(=O)c2cc(NC(=O)Cc3ccccc3)ccc2O1`: “inactive”. In the case of `C[C@@H]1CCCCO[C@@H](CN(C)Cc2ccc(C(F)(F)F)cc2)[C@H](C)CN([C@@H](C)CO)C(=O)c2cc(NC(=O)Cc3ccccc3)ccc2O1`, the cytotoxicity call was “inactive”. In the case of `COc1ccc(S(=O)(=O)N(C)C[C@@H]2OCCCC[C@H](C)Oc3ccc(NS(=O)(=O)c4cn(C)cn4)cc3C(=O)N([C@H](C)CO)C[C@@H]2C)cc1` it was “inactive”; in that of `Cc1ccc(S(=O)(=O)Nc2ccc3c(c2)C(=O)N([C@H](C)CO)C[C@@H](C)[C@@H](CN(C)Cc2ccc(Oc4ccccc4)cc2)O3)cc1`, “active”; in that of `CNCc1ccncc1`, “inactive”. In the case of `COc1ccc(-c2cnc3c(c2)C(=O)N([C@@H](C)CO)C[C@@H](C)[C@H](CN(C)C(=O)Cc2ccncc2)O3)cc1` it was “inactive”; in that of `COc1ccc(NC(=O)Nc2ccc3c(c2)C(=O)N([C@@H](C)CO)C[C@H](C)[C@@H](CN(C)Cc2ccc(-c4ccccc4)cc2)O3)cc1`, “inactive”. In the case of `Cc1noc(C)c1S(=O)(=O)Nc1ccc2c(c1)C(=O)N([C@H](C)CO)C[C@H](C)[C@H](CN(C)Cc1ccc(C(F)(F)F)cc1)OCCCC[C@@H](C)O2` it was “inactive”; in that of `C[C@@H]1CCCCO[C@H](CN(C)C(=O)Nc2ccccc2)[C@@H](C)CN([C@@H](C)CO)C(=O)c2cc(NS(=O)(=O)c3ccc(Cl)cc3)ccc2O1`, “active”; in that of `O=C(C[C@@H]1C[C@H]2c3cc(NC(=O)Nc4ccccc4F)ccc3O[C@H]2[C@H](CO)O1)NCc1ccc(Oc2ccccc2)cc1`, “inactive”.

With `COc1ccc(NC(=O)N(C)C[C@H]2OCCCC[C@H](C)Oc3ccc(NC(=O)Nc4ccccc4)cc3C(=O)N([C@H](C)CO)C[C@@H]2C)cc1`, the cytotoxicity call was “inactive”. As to `CCO[C@@H]1OC(C(=O)N2CCN(Cc3ccccc3)CC2)=C[C@H](c2ccc(Br)cc2)[C@H]1CCCOC(=O)NCCCCCC(=O)NO`, the cytotoxicity call is “inactive”.

Turning to `COc1ccc(COC[C@]23NC(=S)N[C@H](c4ccccc4O2)[C@@H]3CO[Si](C)(C)C(C)(C)C)cc1`, the cytotoxicity call was “inactive”. On to `C[C@@H]1CN([C@H](C)CO)C(=O)c2cc(NS(=O)(=O)c3cn(C)cn3)ccc2O[C@@H](C)CCCCO[C@@H]1CN(C)C(=O)CCCN(C)C`, for which the cytotoxicity call was “inactive”. Next, `C[C@H](CO)N1C[C@H](C)[C@H](CN(C)S(=O)(=O)c2ccc(C#N)cc2)Oc2ncc(C#Cc3cccc(F)c3)cc2C1=O`: “inactive”; `C[C@@H]1CN([C@H](C)CO)C(=O)c2cccc(NS(=O)(=O)c3cn(C)cn3)c2O[C@H]1CN(C)CC1CC1`: “inactive”.
